Calls of active or inactive are those of the source.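 Rule for the calls, unless noted: active = inhibition of the reporter signal at or above 50%; inactive = inhibition below 50%.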
What was measured:
[1] = inhibitors of TNFa-induced NFkB p65 translocation, primary screen, imaging, HUVEC, MLSMR starter and 10KST1 sets (AID 438;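 active = inhibition above 20% together with a positive visual image hit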;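 note: compound added about 3h40 before a 20 min TNFalpha stimulation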;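 for inhibition: signal is the nuclear over cytoplasmic p65 intensity ratio per well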); settings: HUVEC TNFa-induced p65 nuclear translocation; cell count: measured here: nuclei count (cytotoxicity indicator), at 2.08 µM; inhibition: at 2 µM, stronger effect = higher value, 0% TNFa-plus-vehicle, 100% no-TNFa wells
[2] = inhibitors of mutant huntingtin aggregation, primary screen, imaging, exon1htt(103Q)mCFP cells, high-content imaging (AID 483;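 active = visual image review flags a hit and inhibition of aggregation exceeds 20%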;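 note: compound exposure lasted 3 days before fixation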;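 for nuclei count: percent of the per-plate median nuclei count of sample wells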); settings: exon1htt(103Q)mCFP cell line, aggregate imaging, at 2 µM; inhibition of aggregation: stronger effect = higher value; nuclei count: measured here: cell count, toxicity
[3] = inhibitors of E-selectin induction by TNFa, primary screen, imaging, HUVEC, immunofluorescence, MLSMR starter and 10KST1 sets (AID 487;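 active = visually confirmed hit in the image check and inhibition above 20%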;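 for inhibition: signal is fraction of cell area covered by stained E-selectin grains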;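 for nuclei count: 100% = median nuclei count of all wells on the same plate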); settings: HUVEC TNFalpha-induced E-selectin immunofluorescence imaging, at 2 µM; inhibition: stronger effect = higher value; nuclei count: measured here: cell number, toxicity
[4] = biological target: Voltage-gated potassium channel subunit beta-2 (Rattus norvegicus) (UniProt P62483); assay: KvBeta enzyme negative modulators, primary screen, biochemical, NADPH fluorescence (AID 622;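 active = fluorescence slope higher than the sample average by over 3 SD, cut at about -0.22 in these data, passing the limit was not always enough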;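 note: slope of raw intensity against log time taken from 70 to 1610 s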); settings: recombinant KvBeta, 4-cyanobenzaldehyde reduction, at 10 µM, stronger effect = higher value
Sequence of Voltage-gated potassium channel subunit beta-2 (Rattus norvegicus) (P62483 whole entry, looked up): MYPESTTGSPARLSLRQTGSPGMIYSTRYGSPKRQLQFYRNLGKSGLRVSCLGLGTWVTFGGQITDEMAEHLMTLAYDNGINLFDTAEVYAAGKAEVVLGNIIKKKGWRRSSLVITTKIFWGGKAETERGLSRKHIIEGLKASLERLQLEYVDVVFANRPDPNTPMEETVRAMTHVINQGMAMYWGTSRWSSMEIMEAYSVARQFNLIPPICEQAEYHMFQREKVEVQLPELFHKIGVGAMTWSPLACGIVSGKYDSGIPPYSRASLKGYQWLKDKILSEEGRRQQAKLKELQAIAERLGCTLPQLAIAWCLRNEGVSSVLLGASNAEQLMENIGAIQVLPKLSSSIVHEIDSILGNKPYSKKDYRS

[5] = biological target: Voltage-gated potassium channel subunit beta-2 (Rattus norvegicus) (UniProt P62483); assay: KvBeta positive modulators, primary screen, biochemical, NADPH fluorescence (AID 623;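 active = NADPH fluorescence slope more negative than the mean of all samples by about 3 SD, 99.7% confidence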;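 note: fluorescence intensity change per second fitted from 20 to 320 s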); settings: Recombinant KvBeta, NADPH fluorescence decrease slope, 10 min; at 10 µM; stronger effect = lower value
[6] = biological target: Alpha-2C adrenergic receptor (Homo sapiens) (UniProt P18825); assay: modulators of alpha2C/GIRK thallium flux, primary screen, cell-based, HEK293 alpha2C/GIRK1/2 (AID 624;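 active = fluorescence slope after compound addition differing from the mean of all screened samples at 99.7% confidence, in either direction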;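 note: slope of fluorescence ratio to pre-addition baseline per second over 15 to 24 s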); settings: thallium flux BTC fluorescence, at 10 µM, actives lie on both sides
Sequence of Alpha-2C adrenergic receptor (Homo sapiens) (P18825 whole entry, looked up): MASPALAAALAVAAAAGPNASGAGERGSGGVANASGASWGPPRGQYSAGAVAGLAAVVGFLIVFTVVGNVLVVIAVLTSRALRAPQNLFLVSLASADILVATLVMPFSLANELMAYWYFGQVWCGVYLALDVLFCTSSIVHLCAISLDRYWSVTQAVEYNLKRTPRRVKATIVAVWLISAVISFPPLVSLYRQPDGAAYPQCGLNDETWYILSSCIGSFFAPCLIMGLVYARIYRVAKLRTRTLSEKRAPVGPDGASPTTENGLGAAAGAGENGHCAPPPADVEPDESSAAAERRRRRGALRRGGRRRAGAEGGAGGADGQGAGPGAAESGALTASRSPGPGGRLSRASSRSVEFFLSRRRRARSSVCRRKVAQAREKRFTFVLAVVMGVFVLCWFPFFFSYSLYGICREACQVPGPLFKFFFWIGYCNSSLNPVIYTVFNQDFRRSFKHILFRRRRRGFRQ

[7] = inhibitors of Sendai virus-induced IRF3 signaling, primary screen, TLR/RLR signaling modifier project, cell-based, Sendai virus stimulus, luciferase, 10K MLSCN set (AID 602276;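 active = inhibition at or above 50% at 10 µM; inactive = inhibition below 50%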;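 note: firefly luciferase from ISG56 promoter only with Renilla not read in this screen; 0% = Sendai virus plus DMSO and 100% = medium plus DMSO without virus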); settings: HEK293 RL24 IRF3 luciferase reporter, at 10 µM, stronger effect = higher value
[8] = inhibitors of poly I:C-induced TLR3 signaling, primary screen, cell-based, poly I:C stimulus, luciferase, 10K MLSCN set (AID 602277); settings: HEK293-TLR3 RL24 IRF3 luciferase reporter, at 10 µM, stronger effect = higher value

Structure (SMILES)	cell count [1]	inhibition [1]	inhibition of aggregation [2]	nuclei count [2]	inhibition [3]	nuclei count [3]	fluorescence slope [4]	NADPH fluorescence slope [5]	slope [6]	inhibition [7]	inhibition [8]
O=C(NCC1CCCO1)c1ccccc1-c1nc(-c2ccc(Cl)cc2)no1 (centres undefined)	821	-0.7% (inactive)	1.8% (inactive)	101%	-141% (inactive)	122%	-0.483 (inactive)	3.6e-05 (inactive)	0.0055 (inactive)	-17.2% (inactive)	-4.71% (inactive)
CCCOc1cccc(C(=O)Nc2cc(NC(=O)c3ccco3)ccc2OC)c1	436	3.8% (inactive)	2.3% (inactive)	101%	8.3% (inactive)	105%	-0.278 (inactive)	-2.4e-05 (inactive)	0.00685 (inactive)	2.93% (inactive)	-15% (inactive)
CCCN1CCN(CCCNC(=O)C2CCCN(c3nc4ccc(OCC)cc4s3)C2)CC1 (centres undefined)	513	-14% (inactive)	23.6% (inactive)	121%	-18.5% (inactive)	119%	-0.398 (inactive)	-4.5e-05 (inactive)	0.00402 (inactive)	-9.58% (inactive)	-10.2% (inactive)
O=C(NCC(c1cccnc1)N1CCOCC1)c1cccs1 (centres undefined)	357	9.8% (inactive)	-3.5% (inactive)	97.5%	-81% (inactive)	123%	-0.414 (inactive)	-1.2e-05 (inactive)	0.00412 (inactive)	5.49% (inactive)	10.9% (inactive)
CNC(=O)CN(c1ccc(C(C)C)cc1)S(C)(=O)=O	372	-0.8% (inactive)	-4.8% (inactive)	114%	24.1% (inactive)	114%	-0.397 (inactive)	1.3e-05 (inactive)	0.00372 (inactive)	11% (inactive)	35.7% (inactive)
COc1ccc(NC(=O)CS(=O)CC(=O)Nc2cc(Cl)ccc2OC)cc1 (centres undefined)	485	10.5% (inactive)	5.3% (inactive)	71.7%	-34.6% (inactive)	96%	-0.362 (inactive)	-6.2e-05 (inactive)	0.00691 (inactive)	13.1% (inactive)	28.4% (inactive)
CC(=O)Nc1ccc(S(=O)(=O)NCc2cn3c(C)csc3n2)cc1	531	-7.6% (inactive)	-8.4% (inactive)	104%	-29.8% (inactive)	84.3%	-0.588 (inactive)	-3.6e-05 (inactive)	0.00529 (inactive)	1.88% (inactive)	8.5% (inactive)
CCCSc1nnc(N2C(=O)CC(c3ccsc3)C3=C2CCCC3=O)s1 (centres undefined)	640	-5.3% (inactive)	24.3% (inactive)	90.4%	-39.5% (inactive)	102%	-0.558 (inactive)	-3.6e-05 (inactive)	0.00697 (inactive)	5.11% (inactive)	26.4% (inactive)
O=C(NCc1ccc(F)cc1)C1CCN(C(=O)NCc2ccccc2)CC1	643	-3.5% (inactive)	2.3% (inactive)	110%	-18.5% (inactive)	106%	-0.448 (inactive)	-4.9e-05 (inactive)	0.00381 (inactive)	5.76% (inactive)	32.5% (inactive)
Cc1nc2ccc(C(=O)c3ccccc3)cc2[nH]1	411	7.2% (inactive)	18.6% (inactive)	69.6%	-8.7% (inactive)	105%	-0.389 (inactive)	2.4e-05 (inactive)	0.00371 (inactive)	-30.7% (inactive)	-56.7% (inactive)
O=C(CN1CCN(Cc2ccc3c(c2)OCO3)CC1)Nc1ccc2c(c1)OCCO2	248	-3% (inactive)	2.7% (inactive)	75.7%	-19.1% (inactive)	85.5%	-0.583 (inactive)	-4.2e-05 (inactive)	0.00576 (inactive)	0.946% (inactive)	17.2% (inactive)
COc1ccc(N2CCN(C(=O)c3c(-c4ccccc4)noc3C)CC2)cc1	650	1.1% (inactive)	-16% (inactive)	90.4%	-7.4% (inactive)	96%	-0.578 (inactive)	-3.3e-05 (inactive)	0.00611 (inactive)	-19.4% (inactive)	-16.5% (inactive)
CN(C)CCCN1C(=O)CSC1c1ccccc1 (centres undefined)	607	-8.9% (inactive)	30.6% (inactive)	93.9%	-57.4% (inactive)	104%	-0.541 (inactive)	-3e-05 (inactive)	0.00787 (inactive)	4.6% (inactive)	35.9% (inactive)
Cc1cc(C)n(-c2cc(N3CCOCC3)ncn2)n1	690	-9.8% (inactive)	3% (inactive)	89.8%	-69.3% (inactive)	125%	-0.436 (inactive)	-3.4e-06 (inactive)	0.00484 (inactive)	2.82% (inactive)	0.822% (inactive)
